The sample as a whole holds a higher share of hits than the screen did.
IL1B secr inh – inhibitors of inflammasome signaling (IL-1 beta secretion). 360,000 tested, 4.7% active. THP-1 LPS/ATP IL-1B secretion, AlphaLISA, 16 h; stronger effect = lower value. activity change, % at 57.5 µM; in the data active = activity change below about -50%; inconclusive = mostly about -30% to -49%
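Secreted IL-1B measured by AlphaLISA bead assay after 16 h compound exposure of THP-1 cells; compounds (final up to 57.5 uM) added 1 h before LPS (250 ng/mL) and ATP (1.25 mM) stimulation; lower signal means less secretion.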
HT1080-NT tox – kills 2HG-producing HT-1080-NT fibrosarcoma cells; HT-1080-NT fibrosarcoma viability, CellTiter-Glo ATP luminescence, 48 h; Potency, µM (highest dose often 46.1 µM), for the others: top-dose activity, negative = less viability, actives largely listed as cytotoxic; 360,000 tested, 1.6% active;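 also: NT is the 2HG producing partner of a matched IDH1 knockdown line; potency is read from the fitted curve at half-maximal effect; 0% = DMSO-treated cells and -100% = media-only wells without cells; nearly all actives have a fitted effect of over 55% in size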
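A 48-hour cytotoxicity screen used HT-1080-NT cells plated 2 hours before compound delivery. ATP-based CellTiter-Glo luminescence measured viability, normalized to DMSO and no-cell controls.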
HT1080 IDH1KD tx – kills HT-1080 cells with IDH1 knockdown. Potency, µM (highest dose often 46.1 µM), inactives show at the top dose activity, negative = toxicity, hits mostly cytotoxic. 360,000 tested, 2% active. AID 686971. HT-1080 IDH1 knockdown viability, ATP luminescence, 48 h;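 also: potency is read from the fitted curve at half-maximal effect; 0% = DMSO wells and -100% = cell-free medium wells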
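Using the IDH1-knockdown HT-1080 line run in the same batch and compound series as the NT line, viability after 48 h at 37 °C was determined by CellTiter-Glo luminescence and expressed as % activity.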
TDP1 cell noCPT – qHTS for Inhibitors of human tyrosyl-DNA phosphodiesterase 1 (TDP1): qHTS in cells in absence of CPT. DT40 Tdp1-/- hTDP1 cells, no CPT, ATP luminescence, 48 h. Potency, µM (doses to about 46.2 µM), for the others: at the highest dose activity change, negative = growth inhibition, most hits filed as inhibitors. 420,000 tested, 15% active. AID 686978, 2013; also: potency is read from the fitted curve at half-maximal effect; nearly all actives have a fitted effect of over 55% in size
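Growth of hTDP1-complemented DT40 Tdp1-knockout cells is measured by ATP luminescence after at least 48 hr compound exposure at 37 °C, with DMSO substituting for the 20 nM CPT used in the parallel screen.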
DT40 TDP1 CPT – growth inhibition of DT40 Tdp1-/-;hTDP1 cells with camptothecin (screen for TDP1 inhibitors) | 420,000 tested, 12% active | Potency, µM (series often up to 46.2 µM), for the others: at the highest dose activity change, negative = growth inhibition, hits mostly inhibitors | AID 686979 | chicken DT40 Tdp1-/-;hTDP1 cells + 20 nM CPT, ATP luminescence, 48 h; also: potency is read from the fitted curve at half-maximal effect; nearly all actives have a fitted effect of over 55% in size
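Cell growth measured by CellTiter-Glo luminescence after a minimum 48 h, 37 C compound exposure with 20 nM CPT in Tdp1-knockout DT40 cells stably expressing hTDP1, seeded 400/well; qHTS titration format.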
ALOX12 inh – blocks human arachidonate 12S-lipoxygenase | P18054 | purified 12hLO, xylenol orange hydroperoxide absorbance | Potency, µM (series often up to 108 µM), inactives show at the highest dose activity change, negative = inhibition, most hits filed as inhibitors | 580,000 tested, 1.1% active | AID 1671190; also: potency is read from the fitted curve at half-maximal effect
Target sequence (P18054 whole entry, looked up): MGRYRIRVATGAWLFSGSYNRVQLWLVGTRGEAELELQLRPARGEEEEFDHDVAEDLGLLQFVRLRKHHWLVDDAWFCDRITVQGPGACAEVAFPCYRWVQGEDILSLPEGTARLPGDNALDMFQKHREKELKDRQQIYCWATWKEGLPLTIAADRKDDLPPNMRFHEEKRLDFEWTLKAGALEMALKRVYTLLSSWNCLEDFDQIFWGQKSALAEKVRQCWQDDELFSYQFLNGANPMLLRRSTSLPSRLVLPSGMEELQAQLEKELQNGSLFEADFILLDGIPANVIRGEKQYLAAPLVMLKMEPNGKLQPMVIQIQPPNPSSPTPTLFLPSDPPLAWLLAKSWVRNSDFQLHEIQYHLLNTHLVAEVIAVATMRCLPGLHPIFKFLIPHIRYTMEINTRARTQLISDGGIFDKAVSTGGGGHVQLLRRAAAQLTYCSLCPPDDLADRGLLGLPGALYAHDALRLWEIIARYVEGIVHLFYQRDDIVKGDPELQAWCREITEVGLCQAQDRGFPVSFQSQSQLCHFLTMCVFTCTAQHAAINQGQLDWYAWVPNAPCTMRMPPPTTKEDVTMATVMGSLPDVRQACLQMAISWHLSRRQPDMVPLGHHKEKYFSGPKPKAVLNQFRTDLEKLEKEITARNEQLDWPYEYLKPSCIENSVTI
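Purified human 12hLO (150 nM final) in 25 mM Hepes, 0.01% Triton X-100, pH 7.0 was preincubated 15 min at room temperature with compound. Then 40 uM arachidonic acid was added, 30 min. Hydroperoxide was read by Fe-XO absorbance ratio 573/405 nm.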
Active calls of the source: *; i = inactive; u = inconclusive; x = no result given; [ ] = remark or other dose. Unless noted, calls follow the shape of the dose curve; as a rule, active = well fitted curve in the direction sought with a large enough effect; inconclusive = small, poorly fitted or top-dose-only effect, or another doubt; inactive = no such curve, though single readings can be large; an effect the other way counts as inactive or inconclusive. Unless noted, % is scaled to controls: 0 for no effect and ±100 for the full control effect.

SMILES	IL1B secr inh	HT1080-NT tox	HT1080 IDH1KD tx	TDP1 cell noCPT	DT40 TDP1 CPT	ALOX12 inh
Cc1ccc2nc3c(cc(C(=O)NC4CCCC4)c(=N)n3C3CCCCC3)c(=O)n2c1	30	12%	4%	u	u	-22%
CNC(=O)N1CCC(C2CCN(C(=O)c3cscn3)C2)CC1 (stereo unspecified)	x	x	x	x	x	43%
O=C(CC1Sc2ccc(C(F)(F)F)cc2NC1=O)Nc1ccc(OC(F)F)cc1 (stereo unspecified)	x	x	x	x	x	1%
COc1ccc(OCC(=O)N/N=C/c2cccc3cccnc23)cc1	128	u	u	u	u	421%
CN1CCN(C2CCCCC2NS(=O)(=O)c2ccc(Cl)cc2)CC1 (stereo unspecified)	0	-14%	-14%	5%	-17%	x
CC1Sc2ccc(S(=O)(=O)NCCc3ccccc3)cc2NC1=O (stereo unspecified)	-2	-5%	0%	23µM*	21µM*	13%
Cc1cc(NC(=O)c2ccco2)ccc1NC(=O)c1ccco1	-10	u	-26%	u	u	u
COc1cccc(CCN2CC[C@H]3CN(C(=O)c4ccccc4)CC[C@H]3CC2=O)c1OC	x	x	x	x	x	1%
CN(c1cccnc1)c1ccc(NC(=O)Cc2c[nH]c3ccccc23)cc1Br	x	x	x	x	x	-1%
CC(C)(C)c1nnc2sc(SCC(=O)N3CCCc4ccccc43)nn2c1=O	-29	0%	2%	23µM*	u	0%
CCC1=NN(C(=O)c2ccccc2O)C(O)(c2ccccc2)C1 (stereo unspecified)	107	u	u	12µM*	13µM*	-28%
CC(=O)Nc1ccc(S(=O)(=O)N2CCN=C2SCc2cccc(C)c2)cc1	i	0%	-1%	u	u	i
CC(C)C(C)(C#N)NC(=O)CSc1ncnc2sc(-c3ccccc3)cc12 (stereo unspecified)	-9	13µM*	-5%	u	u	-8%
Cc1ccc(C(=O)Nc2ccc(NC(=O)c3cccs3)cc2)cc1[N+](=O)[O-]	-24	26%	7%	-16%	u	-4%
C#CCSc1nncn1C(=O)/C=C/c1ccccc1	-81*	u	7%	u	13µM*	x
COc1ccc(C2CCCN2C(=S)Nc2ccc(C)c(C)c2)cc1OC (stereo unspecified)	-18	-5%	9%	u	9%	3%
O=C(NCc1ccccc1)c1ccc(-c2ccc(F)c(F)c2)c2ccoc12	-72*	u	-6%	u	u	u
CCOCCOC(=O)c1nc2ccccc2nc1Nc1ccc(Cl)cc1	x	x	x	x	x	10µM*
COCC(=O)N1CCC2(CCCN(C(=O)Nc3ccc(OC)cc3)C2)CC1	x	x	x	-4%	2%	3%[57.4 µM]
CCOc1ccccc1N(CC)C(=O)Cn1ncc2c1-c1ccccc1OC2	x	x	x	16µM*	21µM*	-22%
Cc1ccc(C(=O)CC(=O)c2ccccc2C)c(O)c1	67	u	u	2.3µM*	2.6µM*	52%
O=C(NCc1ccccn1)C1CC(c2ccc(Cl)c(Cl)c2)=NO1 (stereo unspecified)	33	-20%	u	21µM*	u	0%
O=C(Nc1ccc(CN2CCOCC2)cc1)c1cccc(-c2cc3ccccc3oc2=O)c1	u	-25%	u	u	16µM*	-9%
COc1ccc(C2=NN3C(=O)c4c(ccc(OC)c4OC)C3C2)cc1 (stereo unspecified)	-3	11%	5%	u	-29%	29%
CCn1nccc1C(=O)N1C[C@@H](Oc2cccnc2)C[C@@H]1C(=O)NCCOC	x	x	x	x	x	10%
SMILES	IL1B secr inh	HT1080-NT tox	HT1080 IDH1KD tx	TDP1 cell noCPT	DT40 TDP1 CPT	ALOX12 inh
COC(=O)N/N=C/c1ccccc1OC(C)=O	x	x	x	x	x	3%
O=C(CCCOC(=O)c1ccc([N+](=O)[O-])cc1)c1ccc(F)cc1	x	x	x	x	x	-4%
COC(=O)[C@@H]1Cc2ncn(C(C)C)c2CN1S(=O)(=O)c1ccccc1	x	x	x	x	x	8%[176 µM]
Cc1c(-c2ccccc2)sc(N)c1C(=O)N1CCOCC1	-16	-3%	8%	u	-30%	u
CC(OC(=O)CC1Oc2ccccc2NC1=O)C(=O)NC1CCCCC1 (stereo unspecified)	x	x	x	x	x	7%
N#CCC(=O)Nc1ccc(C(=O)OCC(=O)c2ccc3c(c2)OCO3)cc1	u	-7%	u	-17%	4%	6%
COc1ccccc1NC(=S)N(CCCN1CCOCC1)Cc1cn(C)c2ccccc12	-8	1%	2%	16µM*	15µM*	19%
O=C(COc1cccc(Cl)c1)N/N=C\c1cc2ccccc2nc1Cl	12	7%	4%	u	u	20%
COc1ccc(CCNc2ncnc3nc[nH]c23)cc1	x	x	x	6.3µM*	2.8µM*	x
CCCCCCCCCC(C)=O	x	x	x	x	x	-11%[176 µM]
CC(C)COc1cccc(-c2cc(C(=O)Nc3ccon3)c3ccccc3n2)c1	-22	u	u	10µM*	16µM*	-11%
N#C/C(=C\c1ccccn1)c1ccccn1	-94*	-15%	-18%	15µM*	23µM*	u
Cc1c(C#N)c(N)nc2c3c(sc12)NC(=O)CC3c1ccc(Cl)cc1 (stereo unspecified)	28	21µM*	16µM*	u	u	u
COC(=O)/C=C1/SC(=NC(=O)c2ccc(F)cc2)NC1=O	x	16%	u	u	-6%	u
CCCn1c(SCC(=O)c2ccc3c(c2)NC(=O)CO3)nc2ccccc21	30	u	-18%	9.2µM*	10µM*	-23%
CC(C)c1ccc2nc(NC(=O)C3CC3)sc2c1	-57*	-17%	-15%	u	u	-1%
CSc1ncccc1C(=O)N1CCCC(C(=O)c2ccc3ccccc3c2)C1 (stereo unspecified)	-56*	10%	15%	21µM*	u	1%

Compound activity from PubChem.
